Data on 11 compounds can be found in PubChem BioAssay.

The nature of assay [1]: LFS_MB_1R medulloblastoma cell growth inhibition, synergistic combos for chromothripsis tumors, cisplatin or BGB combos (AID 1671452).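 Also: cells exposed for 96 hours before readout.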 The conditions noted are these: LFS_MB_1R medulloblastoma cells, stronger effect = higher value.
The nature of assay [2]: CRL2098 osteosarcoma cell growth inhibition, synergistic combos for chromothripsis tumors, BGB or cisplatin IC20 combos (AID 1671454).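 Also: cells exposed for 96 h before readout; 0% = vehicle DMSO and 100% = killing by high DMSO.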 The conditions noted are these: CRL2098 osteosarcoma cells, drug combinations, stronger effect = higher value.
The nature of assay [3]: HD-MB03 medulloblastoma cell growth inhibition, synergistic combos for chromothripsis tumors, BGB or cisplatin IC20 combos (AID 1671455; in the data active = inhibition above about 83%;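 also: 0% = vehicle DMSO and 100% = high DMSO as cytotoxic control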). The conditions noted are these: HD-MB03 medulloblastoma cells, stronger effect = higher value.
Assay [4] can be described thus: UWB1.289 ovarian carcinoma cell growth inhibition, synergistic combos for chromothripsis tumors, BGB or cisplatin combos (AID 1671456).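 Also: cells exposed to compound for four days; 0% = vehicle DMSO and 100% = killing by high DMSO.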 The conditions noted are these: UWB1.289 ovarian carcinoma cells, stronger effect = higher value.
A short description of assay [5]: LFS_MB_2R medulloblastoma cell growth inhibition, synergistic combos for chromothripsis tumors, cisplatin combos (AID 1671457).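 Also: cells exposed to compound for four days before readout.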 Particulars: LFS_MB_2R medulloblastoma cells, stronger effect = higher value.
The nature of assay [6]: MDA-MB-436 breast carcinoma cell growth inhibition, synergistic combos for chromothripsis tumors, BGB or cisplatin combos (AID 1671458; call rule not given here;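 also: cells exposed for 96 hours; 0% = vehicle DMSO and 100% = killing by high DMSO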). Particulars: MDA-MB-436 breast carcinoma growth inhibition, drug combinations, stronger effect = higher value.
Assay [7] is described as follows: UWB1.289_BRCA1 ovarian cancer growth, cell-based, BGB or cisplatin combinations (AID 1671459). The conditions noted are these: UWB1.289 BRCA1 ovarian carcinoma, drug combinations, stronger effect = higher value.
The nature of assay [8]: human astrocyte viability loss, single and combined drugs, cytotoxicity control for chromothriptic childhood tumor combination screen, cell-based, BGB or cisplatin IC20 combos (AID 1671460).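 Also: cells exposed to compounds for 96 hours before viability readout; 0% = vehicle and 100% = killing control.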 The conditions noted are these: Human astrocytes, drug combinations, stronger effect = higher value.
Assay [9] can be described thus: growth inhibition of BT084 medulloblastoma cells, cell-based, ICGC_MB145, cisplatin and BGB IC40 combos (AID 1671461).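 Also: cells exposed to drugs for 96 hours; 0% = vehicle DMSO and 100% = high DMSO full killing control.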 Particulars: drug combinations, stronger effect = higher value.
A short description of assay [10]: growth inhibition of RCMB18 medulloblastoma cells, cell-based, cisplatin and BGB IC40 combos (AID 1671462).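 Also: cells exposed to compound for four days.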 Particulars: stronger effect = higher value.
A short description of assay [11]: growth inhibition of CRL1545 osteosarcoma cells, cell-based, cisplatin and BGB IC20 combos (AID 1671464).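 Also: cells exposed to compound for 96 hours before readout; 0% = vehicle DMSO and 100% = high DMSO killing control.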 Particulars: stronger effect = higher value.
A short description of assay [12]: circadian clock period modulators, cell-based, LOPAC library, luminescence reporter (AID 2774; call rule not given here;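 also: values are relative to mean of DMSO wells on each plate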). The conditions noted are these: circadian reporter cells, at 7 µM, actives lie on both sides.
Assay [13] deals with Hepatitis C virus NS3 helicase. Description: HCV NS3 helicase inhibitors, primary screen, biochemical, fluorescence polarization, LOPAC1280 library (AID 687035; in the data active = inhibition above about 37%). Particulars: Purified HCV NS3 helicase, Cy5-dT15 ssDNA binding fluorescence polarization; stronger effect = higher value; concentration not given here.
The nature of assay [14]: Cy5 fluorescence quenching or enhancement artefacts, artefact control for HCV NS3 helicase inhibitor project, biochemical, LOPAC1280 (AID 687037; call rule not given here). The conditions noted are these: Cy5-DNA-NS3h complex fluorescence interference counterscreen.
The nature of assay [15]: hESC survival regulators, cell-based (AID 493140; call rule not given here;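 also: cells exposed to compounds for four days before counting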). Particulars: human embryonic stem cell survival screen; stronger effect = higher value.
Assay [16] can be described thus: kinase inhibitors against Plasmodium liver-stage infection, cell-based, known kinase inhibitor set, luminescence, hepatoma host viability (AID 624392; call rule not given here;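 also: infected cells incubated roughly two days before readout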). The conditions noted are these: Plasmodium liver stage in hepatoma cells, luciferase luminescence, concentration not given here; liver cell % of control: measured here: host liver cell viability; parasite % of control: stronger effect = lower value.

A short description of assay [17]: phospholipid biosynthesis inhibitors in animal cells, primary screen, cell-based, LOPAC library, screen 4 (AID 1347384; call rule not given here). The conditions noted are these: phospholipid biosynthesis inhibition screen, at 10 µM.
Assay [18] concerns the target Mitogen-activated protein kinase 7 (Homo sapiens) (UniProt Q13164). The experiment in a line: ERK5 transactivation activators in reporter cells, primary screen, cell-based, HTS (AID 1508626;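 active = luciferase signal above three times the same-plate solvent-only control wells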;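 also: luciferase driven by Gal4-ERK5 fusion binding five Gal4 sites before minimal TATA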). The conditions noted are these: HeLa Gal4-ERK5 transactivation, 18 h, at 5 µM, stronger effect = higher value.
The mark [19] stands for this setting: measured here: combination with BGB IC40, at 0.05 µM.
The mark [20] stands for this setting: measured here: combination with cisplatin, at 0.5 µM.
[21] abbreviates: measured here: combination with cisplatin, at 5 µM.
[22] abbreviates: measured here: combination with BGB at IC20, at 0.5 µM.
Setting [23] is: measured here: combination with cisplatin at IC20, at 0.5 µM.
[24] abbreviates: measured here: combo with BGB at IC20, at 0.5 µM.
[25] abbreviates: measured here: combo with cisplatin at IC20, at 0.5 µM.
Setting [26] is: measured here: inhibition with BGB combination, at 0.05 µM.
Setting [27] is: measured here: inhibition with cisplatin combination, at 0.05 µM.
Where [28] appears, read: measured here: BGB combination, at 0.5 µM.
Where [29] appears, read: measured here: BGB combination, at 5 µM.
Where [30] appears, read: measured here: cisplatin combination, at 0.5 µM.
Setting [31] is: measured here: cisplatin combination, at 5 µM.
The mark [32] stands for this setting: BGB combination, concentration series, at 5 µM.
Where [33] appears, read: cisplatin combination, concentration series, at 5 µM.
Where [34] appears, read: measured here: combo with BGB IC20, at 0.5 µM.
[35] abbreviates: measured here: combo with cisplatin IC20, at 0.5 µM.
Setting [36] is: cisplatin combination, at 0.5 µM.
The mark [37] stands for this setting: measured here: BGB IC40 combination 0.05 uM, at 0.05 µM.
Setting [38] is: measured here: BGB IC40 combination, at 0.05 µM.
Where [39] appears, read: measured here: with BGB IC20 combination, at 0.5 µM.
[40] abbreviates: measured here: with cisplatin IC20 combination, at 0.5 µM.

Molecules are shown by their SMILES. Calls of active or inactive are those of the source. Rule as the data show it, unless noted: active = inhibition above about 80%; inactive = the rest.

Mitogen-activated protein kinase 7 (Homo sapiens), sequence (Q13164 whole entry, looked up, the tested form may be a part): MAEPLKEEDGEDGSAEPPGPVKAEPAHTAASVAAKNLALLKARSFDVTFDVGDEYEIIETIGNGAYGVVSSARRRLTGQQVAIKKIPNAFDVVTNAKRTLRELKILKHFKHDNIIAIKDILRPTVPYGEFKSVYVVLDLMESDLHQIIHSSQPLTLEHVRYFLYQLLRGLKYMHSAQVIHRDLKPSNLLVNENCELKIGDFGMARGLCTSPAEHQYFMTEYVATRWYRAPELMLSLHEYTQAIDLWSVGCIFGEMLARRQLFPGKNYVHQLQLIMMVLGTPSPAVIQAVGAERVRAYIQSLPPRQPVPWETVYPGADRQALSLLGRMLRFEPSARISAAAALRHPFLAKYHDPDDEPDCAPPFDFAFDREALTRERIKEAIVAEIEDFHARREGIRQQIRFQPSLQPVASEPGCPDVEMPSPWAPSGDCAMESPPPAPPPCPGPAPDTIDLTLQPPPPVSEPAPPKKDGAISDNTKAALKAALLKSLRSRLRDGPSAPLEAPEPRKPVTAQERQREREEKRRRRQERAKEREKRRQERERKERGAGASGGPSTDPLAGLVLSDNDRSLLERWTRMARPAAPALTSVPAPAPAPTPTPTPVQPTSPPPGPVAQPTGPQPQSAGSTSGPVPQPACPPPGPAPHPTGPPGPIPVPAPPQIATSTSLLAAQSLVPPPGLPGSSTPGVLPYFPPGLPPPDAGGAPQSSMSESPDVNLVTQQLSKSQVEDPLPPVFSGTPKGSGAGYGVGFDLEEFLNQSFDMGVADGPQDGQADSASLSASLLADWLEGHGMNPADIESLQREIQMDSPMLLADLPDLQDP

For the compound `O=c1cc(N2CCOCC2)oc2c1ccc1ccccc12`, the inhibition was -3.28% (inactive) in assay [1] (at 0.5 µM); -8.81% in assay [1] (setting [19]); -5.09% in [1] (setting [20]); 16.4% in assay [1] (setting [21]); -13.1% (inactive) in assay [2] (at 0.5 µM); -40.8% in [2] (setting [22]). For the same compound, the inhibition is 19.4% in assay [2] (setting [23]); 3.57% (inactive) in assay [3] (at 0.5 µM); 4.4% in [3] (setting [24]); -1.01% in assay [3] (setting [25]); -1.52% (inactive) in assay [4] (at 0.5 µM); 2.55% in assay [4] (setting [26]). Moreover, the inhibition in assay [4] (setting [27]) was -7.12%; in assay [5] (at 0.5 µM), 0.24% (inactive); in assay [5] (setting [20]), 7.58%; in assay [5] (setting [21]), 0.815%; in assay [6] (at 0.5 µM), 2.45% (inactive); in assay [6] (setting [28]), 5.3%. Besides, the inhibition is -21.1% in assay [6] (setting [29]); -2.44% in assay [6] (setting [30]); -6.05% in [6] (setting [31]); -2.5% in assay [7] (setting [32]); -1.77% (inactive) in assay [7] (at 0.5 µM); 4.97% in assay [7] (setting [33]). Also, the inhibition in assay [8] (at 0.5 µM) was 1.74% (inactive); in assay [8] (setting [34]), -0.854%; in assay [8] (setting [35]) it was 0.235%; in assay [9] (at 0.5 µM), -4.41% (inactive); in [9] (setting [36]), -0.482%; in assay [9] (cisplatin combination, at 5 µM), -111%. In addition, the inhibition in assay [9] (setting [37]) was -19.7%; in assay [9] (single agent, at 5 µM), 2.3%; in assay [10] (at 0.5 µM), -17.7% (inactive); in assay [10] (cisplatin combo, at 5 µM), 21.8%; in assay [10] (setting [38]), -2.3%; in [10] (setting [20]), -18.7%. Also, the inhibition in assay [10] (single agent, at 5 µM) was 1.08%; in assay [11] (at 0.5 µM), 11.6% (inactive); in [11] (setting [39]), -23.5%; in assay [11] (setting [40]), 28%; in [11] (single agent, at 0.05 µM), -4.12%; in assay [11] (single agent, at 5 µM) it was -7.26%.

Take `N#C/C(=C\c1ccc(O)c(O)c1)C(=O)Nc1ccccc1`: the period change in assay [12] is 0.11 h (inactive). Also, the inhibition in assay [13] is -2% (inactive). Moreover, the fluorescence ratio (interference) in assay [14] was 0.9 (inactive).

On to `Cc1c(CC(C)(C)C(=O)O)n(Cc2ccc(Cl)cc2)c2ccc(F)cc12`, for which, in assay [12], the period change was -0.04 h (inactive).

`COC(=O)/C=C/c1cc(O)ccc1O`: the survival in assay [15] is 85.3 (inactive).

As to `CCOC(=O)C12CC1/C(=N\O)c1ccccc1O2` (stereo unspecified), in assay [13], the inhibition is 0% (inactive). Besides, the fluorescence ratio (interference) in [14] is 1 (inactive).

As to `CN(C)C(=O)n1nnnc1Cc1ccc(-c2ccccc2)cc1`, the inhibition in assay [13] was -2% (inactive). Also, the fluorescence ratio (interference) in assay [14] is 1 (inactive).

In the case of `COc1ccc(OC)c2c(=S)c3ccccc3[nH]c12`, in assay [16], the liver cell % of control was 97.2% and the parasite % of control was 125% (inactive).

With `CS(=O)(=O)c1cccc(CNc2nc(Nc3ccc4c(c3)CCC(=O)N4)ncc2C(F)(F)F)c1`, the call in assay [17] was inactive.

As to `COc1cc2nc(N3CCCN(C)CC3)nc(NC3CCN(Cc4ccccc4)CC3)c2cc1OC`, in assay [13], the inhibition is 3% (inactive). Further, in assay [14], the fluorescence ratio (interference) was 1 (inactive). The outcome in assay [17] was inactive.

As to `CC[C@H](CC[C@@H](C)[C@H]1CC[C@H]2[C@@H]3CC=C4C[C@@H](O)CC[C@]4(C)[C@H]3CC[C@]12C)C(C)C`, in [15], the survival was 9.58 (inactive). Also, in assay [18], the luciferase signal is 32 AU (inactive).

With `CC(=O)Nc1nc(C)c(-c2ccc(Cl)c(S(=O)(=O)NCCO)c2)s1`, the inhibition in assay [1] (at 0.5 µM) was 1.54% (inactive); in [1] (setting [19]), -12.3%; in assay [1] (setting [20]), 15.7%; in assay [1] (setting [21]), 14.2%; in assay [2] (at 0.5 µM), 17% (inactive); in assay [2] (setting [22]), 5.45%. Besides, the inhibition was 52.4% in assay [2] (setting [23]); 14.3% (inactive) in assay [3] (at 0.5 µM); 17.8% in assay [3] (setting [24]); 10.3% in assay [3] (setting [25]); 10.9% (inactive) in assay [4] (at 0.5 µM); 10.4% in assay [4] (setting [26]). In addition, the inhibition in [4] (setting [27]) is 1.8%; in assay [5] (at 0.5 µM), 9.32% (inactive); in [5] (setting [20]), 10.4%; in assay [5] (setting [21]), 43.2%; in assay [6] (at 0.5 µM) it was 1.41% (inactive); in assay [6] (setting [28]), -2.21%. Further, the inhibition in assay [6] (setting [29]) is -3.92%; in assay [6] (setting [30]) it was -6.73%; in assay [6] (setting [31]) it was -16.3%; in assay [7] (setting [32]), 22.7%; in assay [7] (at 0.5 µM) it was 6.36% (inactive); in assay [7] (setting [33]), 12.2%. In addition, the inhibition in [8] (at 0.5 µM) was 23.1% (inactive); in [8] (setting [34]) it was 23.7%; in assay [8] (setting [35]), 25.1%; in assay [9] (at 0.5 µM) it was 10.3% (inactive); in assay [9] (setting [36]), 14.9%; in assay [9] (cisplatin combination, at 5 µM), -88.1%. Also, the inhibition in [9] (setting [37]) is 3%; in assay [9] (single agent, at 5 µM), 29.8%; in [10] (at 0.5 µM), 9.76% (inactive); in assay [10] (cisplatin combo, at 5 µM), 16.5%; in assay [10] (setting [38]), -25%; in assay [10] (setting [20]), 0.78%. In addition, the inhibition was 15.1% in [10] (single agent, at 5 µM); -8.22% (inactive) in assay [11] (at 0.5 µM); -13.7% in assay [11] (setting [39]); -7.2% in assay [11] (setting [40]); -0.058% in [11] (single agent, at 0.05 µM); 1.73% in assay [11] (single agent, at 5 µM).

Usually inhibition stands for the drop in the measured response relative to a control, in per cent.
